Laboratory results published in PubChem BioAssay (NCATS).
Inconclusive results are not listed. Entries that show only a call come without a potency. A number with no mark means an inactive call. Activity calls are given as the source filed them. The call rests on the fitted dose curve; in most records, active means well fitted curve in the direction sought with a large enough effect; inconclusive means small, poorly fitted or top-dose-only effect, or another doubt; inactive means no such curve, though single readings can be large; an effect the other way counts as inactive or inconclusive.

Columns and labels:
[1] = test system: KB-3-1; test: Cytotoxic Profiling of Annotated Libraries Using Quantitative High-Throughput Screening (AID 1296008); settings: Five cell lines viability, CellTiter-Glo ATP luminescence, 48-72 h; max response: hits give low values; further: nearly all actives have a fitted effect of over 60% in size
How it was run: (§1)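 Compounds were pin-transferred onto cells and incubated 48 or 72 hr at 37 degree Celsius, 95% humidity. CellTiter-Glo was added, plates sat 10 min at room temperature, then ATP-coupled luminescence was imaged as the viability read-out.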

[2] = test system: NIH3T3; test: as above; settings: Five cell lines viability, CellTiter-Glo ATP luminescence, 48-72 h; max response: hits give low values
How it was run: as §1

[3] = test system: HACAT; test: qHTS assay to identify novel small-molecules to repurpose for Merkel cell carcinoma treatment (AID 1296009); settings: MCC and control cell lines, CellTiter-Glo viability, 72 h; at 44.8 µM (top of the series) unless noted; further: nearly all actives have a fitted effect of over 60% in size
How it was run: (§2)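 qHTS format: cells treated with library compounds in DMSO across 8 (NPC) or 11 (MIPE) concentrations. Readout after 72 hr at 37 degree celsius was CellTiter-Glo luminescence.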

[4] = test system: HEK293T; test: as above; settings: MCC and control cell lines, CellTiter-Glo viability, 72 h; series mostly up to 44.8 µM
How it was run: as §2

[5] = test system: NIH3T3; test: as above; settings: MCC and control cell lines, CellTiter-Glo viability, 72 h; at 44.8 µM (top of the series) unless noted
How it was run: as §2

[6] = test system: C33A; test: Primary qHTS to identify gynecologic anti-cancer compounds using libraries of approved drugs and bioactive compounds (AID 1345084); settings: Gynecologic cancer cell panel viability, ATPlite luminescence, 48 h; series mostly up to 57.5 µM; further: nearly all actives have a fitted effect of over 55% in size; further: potency means the concentration at half of the fitted maximal effect
How it was run: (§3)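 Cells, 1,000 per well, plated 16 h, then exposed 48 h at 37 C to compounds. Viability by ATPlite luminescence after 15 min at room temperature.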

[7] = test system: CASKI; test: as above; settings: Gynecologic cancer cell panel viability, ATPlite luminescence, 48 h; series mostly up to 57.5 µM
How it was run: as §3

[8] = test system: Es-2; test: as above; settings: Gynecologic cancer cell panel viability, ATPlite luminescence, 48 h; series mostly up to 57.5 µM
How it was run: as §3

[9] = test system: HeLa; test: as above; settings: Gynecologic cancer cell panel viability, ATPlite luminescence, 48 h; series mostly up to 57.5 µM
How it was run: as §3

[10] = test system: Hek293T; test: as above; settings: Gynecologic cancer cell panel viability, ATPlite luminescence, 48 h, control line for the selectivity index; series mostly up to 57.5 µM
How it was run: as §3

[11] = test system: JEG-3; test: as above; settings: Gynecologic cancer cell panel viability, ATPlite luminescence, 48 h; series mostly up to 57.5 µM
How it was run: as §3

[12] = test system: OV90; test: as above; settings: Gynecologic cancer cell panel viability, ATPlite luminescence, 48 h; series mostly up to 57.5 µM
How it was run: as §3

[13] = test system: PA-1; test: as above; settings: Gynecologic cancer cell panel viability, ATPlite luminescence, 48 h; series mostly up to 57.5 µM
How it was run: as §3

[14] = test system: CAOV3; test: as above; settings: Gynecologic cancer cell panel viability, ATPlite luminescence, 48 h; series mostly up to 57.5 µM
How it was run: as §3

SMILES	max response [1] [%]	outcome [2]	outcome [3]	Potency [4]	outcome [5]	Potency [6]	Potency [7]	Potency [8]	Potency [9]	Potency [10]	Potency [11]	Potency [12]	Potency [13]	outcome [1]	max response [2] [%]	Potency [14]
CC(C)CC(=O)OC[C@H]1O[C@@](COC(=O)CC(C)C)(O[C@H]2O[C@H](CO)[C@@H](O)[C@H](O)[C@H]2O)[C@@H](OC(=O)CC(C)C)[C@@H]1OC(=O)CC(C)C	9.19	inactive	inactive [at 17.4 µM]	inactive	inactive [at 17.4 µM]	inactive	inactive	inactive	inactive	inactive	inactive	inactive	inactive	–	–	–
CCOC(=O)[C@H]1O[C@@H]1C(=O)N[C@@H](CC(C)C)C(=O)NCCC(C)C	–	–	inactive	inactive	–	inactive	inactive	inactive	inactive	inactive	inactive	inactive	inactive	inactive	-2.92	inactive
OC[C@H]1O[C@@H](Oc2cc(O)cc(/C=C/c3ccc(O)cc3)c2)[C@H](O)[C@@H](O)[C@@H]1O	–	inactive	inactive	inactive	inactive	inactive	inactive	–	–	–	–	inactive	–	inactive	–	inactive
COC(=O)C1=C[C@@H](O)[C@@H](O)[C@H](O[C@@H]2O[C@H](COC(=O)/C=C/c3ccccc3)[C@@H](O)[C@H](O)[C@H]2O)C1	3.55	inactive	inactive [at 17.4 µM]	inactive	inactive [at 17.4 µM]	inactive	inactive	inactive	inactive	inactive	inactive	inactive	inactive	–	–	–
CC1CCC2C(C)(C)CC(C)(CO)C2(O)C1C(=O)O (stereo not drawn)	9.23	inactive	inactive	inactive	inactive	inactive	inactive	inactive	inactive	inactive	inactive	inactive	inactive	–	–	–
CC(C)CNC(=O)/C=C/CCCCc1ccc2c(c1)OCO2	4.53	–	inactive	inactive	–	inactive	inactive	inactive	inactive	inactive	inactive	inactive	inactive	–	-0.808	inactive
CC(C)(O)C1CCC2(C)C3C(O)C4C(C13)C42CO (stereo not drawn)	9.17	–	inactive	inactive	–	inactive	inactive	inactive	inactive	inactive	inactive	inactive	inactive	–	0.322	inactive
COC1C=C([C@@H]2CC=C3[C@@]4(C)C(CC[C@]32C)[C@@]2(C)C=CC(=O)C(C)(C)C2C[C@H]4OC(C)=O)C(=O)O1 (stereo partly drawn)	-0.943	inactive	inactive [at 17.4 µM]	inactive	inactive [at 17.4 µM]	inactive	inactive	inactive	inactive	inactive	inactive	inactive	inactive	–	–	–
CC1(C)CC[C@]2(C(=O)O)CC[C@]3(C)C(=CCC4[C@@]5(C)CCC(O[C@@H]6OC[C@H](O)[C@H](O)[C@H]6O[C@@H]6O[C@H](CO)[C@@H](O)[C@H](O)[C@H]6O)[C@@](C)(CO)C5CC[C@]43C)[C@@H]2C1 (stereo partly drawn)	4.54	–	inactive [at 17.4 µM]	inactive	–	inactive	inactive	inactive	inactive	inactive	inactive	inactive	–	–	2.38	inactive
C/C=C1/[C@H](O[C@@H]2O[C@H](CO)[C@@H](O)[C@H](O)[C@H]2O)OC=C(C(=O)OC)[C@H]1CC(=O)O[C@@H]1O[C@H](CO)[C@@H](O)[C@H](O)[C@H]1O	–	–	inactive [at 17.4 µM]	inactive	–	inactive	inactive	inactive	inactive	inactive	inactive	inactive	inactive	inactive	4.1	inactive
Clc1ccc2c(c1)C1=NCCN1c1c(-c3noc(C4CC4)n3)ncn1-2	–	inactive	inactive	inactive	inactive	inactive	inactive	inactive	3.16 µM (active)	inactive	inactive	inactive	inactive	inactive	–	–
C=C[C@](C)(CC/C=C(\C)C(=O)O)O[C@@H]1OC[C@H](O)[C@H](O)[C@H]1O	3.33	–	inactive	inactive	–	inactive	inactive	inactive	inactive	inactive	inactive	inactive	–	–	2.21	inactive
CC(CCC1C(C(=O)O)=CC(=O)CC1(C)C)O[C@@H]1O[C@H](CO)[C@@H](O)[C@H](O)[C@H]1O (stereo partly drawn)	–	inactive	inactive	inactive	inactive	inactive	inactive	inactive	inactive	inactive	inactive	inactive	inactive	inactive	–	–
